Measurements from the supplement of paper PMC11417369.
± gives the standard deviation of the averaged measurements. The full ranking holds about 25,000 sequences; the median of “ln(normalized median fluorescence intensity)” is about 7.9, and the highest 2% start at about 11. Many of the other results were omitted from the sample, so the highest values are more common in it than they were.

System: PfAP2-I AP2 domain 3 (GST-tagged)
Experiment: gcPBM binding intensity (ln(normalized median fluorescence intensity)); higher = stronger DNA binding
Outline: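 Plasmodium falciparum DNA-binding domains carrying a GST tag were expressed in E. coli and applied for 1 h, at about 25 μg on average, to an Agilent 4 × 180k array. The array held primer-extended double-stranded 36-bp intergenic genomic probes together with negative controls, and binding took place in 1× PBS with 1% milk, 0.2 mg/ml BSA, 0.5% salmon testes DNA and 0.03% Triton X-100. An Alexa488 anti-GST antibody detected bound protein, and the array was scanned at 488 nm. Binding intensity is taken as the highest Masliner-normalised natural-log median intensity across replicate spots of either probe orientation.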

Row | Sequence | gcPBM binding intensity (ln)
1 | CATTTTTTTTTATAAATACACACGTACGGGTGCATA [CACACA_site1569] | 8.54 ± 0.54
2 | ATTACAATATATACGTGTACATATTACCACCGCTAC [XGTACX_site2308] | 8.46 ± 0.7
3 | CAATATTATTATATTTGTACACATGCGTATTTTTTA [XGTACX_site4154] | 7.74 ± 0.47
4 | AATTGAAAAATCAGCACACACACAAATACATACATA [CACACA_site3232] | 8.09 ± 0.4
5 | GCCATTAATTTATACACACACATTATAACTTTTTAT [CACACA_site6492] | 8.29 ± 0.49
6 | TATTATAATAAAATATGTACACACATACACACATAT [XGTACX_site2360] | 7.98 ± 0.41
7 | TGATTCTAACTTATGGTGCAACATTATGGACACCGT | 10.3 ± 0.35
8 | CACCCTTTACACAAGGTGCATACTTTATTATATTTT [GTGCAC_site9778] | 9.305 ± 0.049
9 | ATCCTTTATAAATAAGTGCATATAAAAAATAATATT [GTGCAC_site9759] | 10.1 ± 0.3
10 | CTATTTAAAATATGAACACACATTATTTGTTTTAGA [CACACA_site2713] | 7.42 ± 0.43
11 | AAAAAATATTATATATGTACATAATATTTTTTTTTT [XGTACX_site5909] | 7.47 ± 0.39
12 | ATACAATTTATTTTAACACACGAATGAATTGATTAT [CACACA_site4160] | 7.76 ± 0.63
13 | TATATGTATGTATGTACACACAAAAAATGGAATATA [CACACA_site3717] | 7.93 ± 0.35
14 | TTATATTATTCGTGTGTGCACGATATTTCATAATTG [GTGCAC_site9767] | 10.1 ± 0.2
15 | AATCTAATATAATGCACACATAAAAAAAAATCAAAC [CACACA_site3633] | 11.1 ± 0.94
16 | TAGACAAAATATAATGCACACTATTATTTTTATTTA [CACACA_site5508] | 11 ± 0.73
17 | TTATAATATTAATGTGCACACAATTAAAATATTATA [CACACA_site2046] | 10.6 ± 0.26
18 | TTTTTTTCTCACAATCGTACATAAATACATATATAT [XGTACX_site3150] | 8.12 ± 0.54
19 | TTCAATAGTAAGTATACACACATATATATATATAAA [CACACA_site2687] | 7.82 ± 0.47
20 | TATATTATTATATATTGTACTTTTTATATTTGCATT [XGTACX_site2978] | 7.72 ± 0.49
21 | ATATTATTATATATAGTGCATATTATTATTTTTATT | 10.2 ± 0.42
22 | ACAAAAAAATAAGGTGCACACAAAAAAAAAAAAAAA [CACACA_site8171] | 10.7 ± 0.76
23 | ATTCAAAAGGTTTAATGTACGTGATGTTTCACAAAT [XGTACX_site784] | 7.74 ± 0.5
24 | AATGAGAATTTTATTACACACTTTAATATATTTTCA [CACACA_site784] | 7.7 ± 0.53

Row | Sequence | gcPBM binding intensity (ln)
25 | AAATATAAAGTGCACACACACAAAAAAAGAAAAAAA [CACACA_site6452] | 10.2 ± 0.36
26 | GGAGAATAGTGGAAAACACACACGTTTGAGATATGG [CACACA_site1168] | 7.92 ± 0.91
27 | TTGTGTAAATGTTAAGTGCATTTGGTAAAATATAAA [GTGCAC_site9699] | 9.51 ± 0.11
28 | AATATAAGTTTATTAGTGCACAGATAAATATATATT [GTGCAC_site9784] | 11.4 ± 0.23
29 | AATTGTTCTATGATTTGTACACACTTTTTTTTAAAA [XGTACX_site5984] | 8.15 ± 0.52
30 | TTTTTTTTTTTCGGGGGTACTAATATATTATTAATA [XGTACX_site7809] | 10.8 ± 0.47
31 | AAAATTAAAAATAACACACACATATTTATATTTATA [CACACA_site7329] | 7.59 ± 0.4
32 | ATATAATATTTTAGAGTGCACCGATAACAATAAATA [GTGCAC_site9754] | 10.4 ± 0.17
33 | ACTTAGGAAATAAAACGTACATTAAATATATACATA [XGTACX_site2990] | 7.84 ± 0.35
34 | AAGTATTATTTTTATGCATGTGAAGTGCAAAATAAA [TGCATGCA_site198] | 11 ± 0.43
35 | ATATATTTTAGGAGAGTGCATTTAATATTATTTAAT [GTGCAC_site9444] | 10.7 ± 0.62
36 | TAAATCAAAATAATTTAACACACAATTTTAATACTG [CACACA_site8744] | 7.34 ± 0.54
37 | TTTCACCATATAAACGTGCACACTACAAAAATATAT [CACACA_site2547] | 11.1 ± 0.35
38 | AGGATATAAAGTTGTGCATGTCAAGTGCACCGTATT [TGCATGCA_site451] | 11 ± 0.35
39 | AGGATATGCAGACACACACACATATAGATTTATATA [CACACA_site7100] | 7.74 ± 0.55
40 | TAATTAAAATTAAGAAGTACATTTTACTTTTAATGC [XGTACX_site5120] | 7.61 ± 0.63
41 | ATTTTTAATGGATAAGTGCATAATATTATGATGCAA | 10.9 ± 0.64
42 | AAAAAATTTTGAAATTGTACATATATAAAAAATATA [XGTACX_site2629] | 7.59 ± 0.29
43 | AAAAGCACCGTTCGTTGTACACTGAAACACTTTTGT [XGTACX_site199] | 8.2 ± 0.76
44 | ATATATATTAATTTTGTGCACAAATGGAAATGTTTG [GTGCAC_site9971] | 11 ± 0.2
45 | GCTAAAAGTATATGCACACACATATAGATGCACATA [CACACA_site6868] | 10 ± 0.14
46 | ATTACCAACAGATCTTGTACATATTAAAGCATCTTA [XGTACX_site2361] | 7.84 ± 0.57
47 | GTTCCAGGCATTCGTGCGCACAAATAGAAACAATTA [GTGCAC_site9824] | 11.15 ± 0.035
48 | ATATTATGTGATTGTGCACACTGGAGATTTTTTTTA [CACACA_site1453] | 10.9 ± 0.17

Row | Sequence | gcPBM binding intensity (ln)
49 | TTTTGATTAAGTGAATTTTTTTATTTATATAAATAT [TGCATGCA_negctrl_site479] | 7.54 ± 0.56
50 | TTTGTTATATTTAATACACACATATTATAAACCCAT [CACACA_site3716] | 7.95 ± 0.59
51 | TAAAAAATAAAATACACACACATATATATATATATA [CACACA_site1323] | 9.33 ± 0.2
52 | AGAATTATTGTTAATGCATGTGGAAGTTAAAATATT [TGCATGCA_site188] | 8.48 ± 0.69
53 | TATAAATCTATAAATGCACACAAGGGAAGAAAAACG [CACACA_site2965] | 9.46 ± 0.26
54 | ATATATTTAAACTACACACGCATATCTTAGAAATAA [CACACA_site1272] | 7.77 ± 0.54
55 | TATATTTATGTATATGTGCACATAAATTTAAGAATG [GTGCAC_site9512] | 9.68 ± 0.19
56 | TTTTTTTTTTTTTTGGTGCGTTTATATATAAATATA | 10.4 ± 0.86
57 | TATTATATTTGTATGTGTACTTATATGGTTGTAATA [XGTACX_site4548] | 7.87 ± 0.26
58 | TTTGGAATATTAATTGTGCACTTAAAAAGTTAATTA | 11 ± 0.35
59 | ATAACAAAAAAAAAGGTGCTACAAAATGAATAAAAA [GTGCAC_site9659] | 9.12 ± 0.3
60 | AAAAAAAAATAATATTGTACACACATAAATTCTTTG [XGTACX_site4315] | 7.51 ± 0.47
61 | ACTTCATTTTTTTTATGTACACAGAAGATTTACAAA [XGTACX_site4021] | 8.44 ± 0.47
62 | TATTAAAAGTAAAAAACACACATGGATATATACATA [CACACA_site3959] | 7.67 ± 0.64
63 | TTATATGCACTTTTTGCACACGTATGAATAACAAAA [CACACA_site1811] | 10.8 ± 0.86
64 | TATATATTAATCAAAGTGCAATAATAAAATAAAAGT [GTGCAC_site9490] | 10.8 ± 0.34
65 | AGAGGAAAAATAAAAGGAAAAAAGAAAATAATATTG [CACACA_negctrl_site852] | 7.45 ± 0.73
66 | CTTATATATACGTGCACACATATATATAAGATATAT [CACACA_site1752] | 11.03 ± 0.11
67 | TATATTTATAAATGAACACACACGCAATTTGAATCG [CACACA_site3370] | 7.89 ± 0.49
68 | TCTATGAATTAATATGCATGTAACGTATTTATACTT [TGCATGCA_site669] | 7.67 ± 0.83
69 | TTATATTTTACAAATGCACACATAATTTTTTTTTTT [CACACA_site8890] | 9.04 ± 0.19
70 | GTATTCATGCTAAAGGTGCAATAATTTTTATAATAA [GTGCAC_site9603] | 11.5 ± 0.61
71 | GAAAATAAAATATTAGTGCATTATTTGATCAATAAT | 11.3 ± 0.73
72 | AAGGATATAACATACACACACACACGGATATAAATA [CACACA_site7867] | 7.91 ± 0.6

Row | Sequence | gcPBM binding intensity (ln)
73 | AACATATTGGATTTAGTGCACATATATATCATAATA | 11.5 ± 0.29
74 | AGTGCATACATGAATTGTACTTTAAAATAAATTCTA [XGTACX_site8156] | 9.7 ± 0.52
75 | ACGTTACATACATATACACACACATATATATATATA [CACACA_site8203] | 9.22 ± 0.39
76 | GTATAATATTTTAATGCACACACACTAATAAAAAAA [CACACA_site8939] | 11.1 ± 0.76
77 | CATAACATAAAATAGGTGCACAAAAATTGTAATTGA | 11.37 ± 0.021
78 | ATACCTATTTGATGAGTGCATTATCCAATATATGTA | 11.3 ± 0.65
79 | TATATTGCAAAAAGTACACACATAAATAAATACATA [CACACA_site6589] | 8.2 ± 0.24
80 | AAGAAAATATAACAAAGTAAAAACATATTATATATA [TGCATGCA_negctrl_site248] | 7.34 ± 0.34
81 | TTTTTATAGAATTTAACACACATTTCATATAAAAAA [CACACA_site7453] | 7.86 ± 0.47
82 | TTTTTTTTTTTTTTTGTGCACAATTATTTCAATTTT [GTGCAC_site9884] | 10.9 ± 0.79
83 | ATAATTATATGGCTAGCACACAATAAATAATTATAT [CACACA_site3815] | 7.92 ± 0.42
84 | CATAATACATATAACACACACAATTATACATAAAAT [CACACA_site3233] | 7.88 ± 0.33
85 | GCTAAAAGTATATGCACACACATATATATGCACATA [CACACA_site1635] | 10.3 ± 0.16
86 | AATATTCAATATAAAGTGCATTATTGTGCCCCTAAT | 11.3 ± 0.64
87 | AATAAAGAAGAAGAAAGTACACATTTCACAAAGGGG [XGTACX_site1308] | 8.23 ± 0.21
88 | TAATATAATCTGAGTGCACACAAATAAATAAACATA [CACACA_site8032] | 10.5 ± 0.14
89 | TTTGTATTAAAAAAAAAAAAAAAAAAAATGAATAAA [TGCATGCA_negctrl_site292] | 7.34 ± 0.41
90 | ATTGAACACATCTATGCATGCACGGAAAAAAGTACA [TGCATGCA_site401] | 11 ± 0.28
91 | ATAGTAATGCATAAATATATATTATATATATATATA [XGTACX_negctrl_site576] | 9.21 ± 0.49
92 | TTACAATAAATTATAGTGCAATATTTTATTTAATAT | 10.6 ± 0.36
93 | TGTGCATAATTTTGTGCACACCACGCTAATAATTTT [CACACA_site2915] | 11.4 ± 0.48
94 | TATGGTTTTAAAAAATGTACGCAAGTGCGTTAATTT [XGTACX_site3945] | 11.2 ± 0.93
